The target of the first experiment is WFIKKN1. The experiment can be described thus: pooled miR-30 sensor sort-seq; sequence = guide strand. The note with it: shRNA.
The sequence AAGAACTTGAGGCCCATCTTGT showed a sensor-assay potency score (higher = more potent) of -0.385.

In turn, TCGTAGGTCTCAAAGCCGCGGG showed a sensor-assay potency score (higher = more potent) of -1.25.

As for TTGACGCGCTTCTCGCTGGCGG, the sensor-assay potency score (higher = more potent) is -0.83.

TGATGCAGCACTTCTCAGCAGC came in with a sensor-assay potency score (higher = more potent) of -0.485.

The sequence TCGCTGGTGACTCTGCTTCTCC had a sensor-assay potency score (higher = more potent) of -1.48.

On to TTCTTGACGCGCTTCTCGCTGG, for which the sensor-assay potency score (higher = more potent) was -0.797.

In the case of TCATCCTTGAGCACGTCCTCGA, the sensor-assay potency score (higher = more potent) is -0.412.

In the next experiment the target is WIZ. The description is as above. The note with it: shRNA.
The sequence TTCTCGAAGAACTCGCCGCAGA registered a sensor-assay potency score (higher = more potent) of -0.9.

TTGAGGATCTCTCGCAGTGTGT gave a sensor-assay potency score (higher = more potent) of -1.29.

Turning to AATTCCACCTCACAGAACCTGC, the sensor-assay potency score (higher = more potent) is -1.06.

Consider TTCTTCTTGAGGATCTCTCGCA, for which the sensor-assay potency score (higher = more potent) was -0.31.

Consider TTGGCCTTGACCTCTGCTGGGA, for which the sensor-assay potency score (higher = more potent) is -0.479.

TATTTGTTCAGGCTTCAGCTTC came in with a sensor-assay potency score (higher = more potent) of -1.07.

Sequence TTGACAAGTGATGTCTGGGGGG yielded a sensor-assay potency score (higher = more potent) of -0.32.

In turn, TTTGGAGAAGTTCATCTCCAGG came in with a sensor-assay potency score (higher = more potent) of -1.49.

As for TTTGTTGATGTTCTGCCGCTGG, the sensor-assay potency score (higher = more potent) was -0.379.

The sequence TTCTGCTGTAGGTCATTGGTGT returned a sensor-assay potency score (higher = more potent) of -0.0622.

As to TCTTCTTGAGGATCTCTCGCAG, the sensor-assay potency score (higher = more potent) was -0.0721.

In turn, TTCAAATTTGTTGATGTTCTGC yielded a sensor-assay potency score (higher = more potent) of 0.0401.

A further experiment concerns the target WNK4. Described as above. The note with it: shRNA.
For the sequence TTTCCTCGTACATCTCGGGGGC, the sensor-assay potency score (higher = more potent) is -0.103.

For the sequence ATTGTCGCACTTGAGATCCCGG, the sensor-assay potency score (higher = more potent) is -0.626.

The sequence TTGTTGATCAGAAAGCATCAGA displayed a sensor-assay potency score (higher = more potent) of -0.592.

On to TTGAGGTATCGGCCATCGGGGG, for which the sensor-assay potency score (higher = more potent) is -1.54.

In turn, TTTTCCTCGTACATCTCGGGGG gave a sensor-assay potency score (higher = more potent) of 0.127.

In turn, TTTTCTGTAGTGTCTGTAGTGT returned a sensor-assay potency score (higher = more potent) of 0.147.

Sequence TAGTTCATCCACACTGGGCTGG showed a sensor-assay potency score (higher = more potent) of -0.183.

TTCTGTAGTGTCTGTAGTGTTT showed a sensor-assay potency score (higher = more potent) of -0.833.

Take TACTTTTCCTCGTACATCTCGG: the sensor-assay potency score (higher = more potent) is -0.00694.

For TTTCTGTAGTGTCTGTAGTGTT, the sensor-assay potency score (higher = more potent) was -0.643.

As to TCAAACTTGAGGTATCGGCCAT, the sensor-assay potency score (higher = more potent) was -0.186.

TACACCGTCTTGAAGGAGCCAC: the sensor-assay potency score (higher = more potent) was -0.497.

Another experiment deals with WNT16. Described as above. The note with it: shRNA.
The sequence TTAACTTTTCAACATCTTCTAT gave a sensor-assay potency score (higher = more potent) of -0.546.

In turn, TCTACTGACATCAACTTGGCGA gave a sensor-assay potency score (higher = more potent) of -0.481.

Sequence TTTACATTAAAATACATCCTTA yielded a sensor-assay potency score (higher = more potent) of -0.353.

Take TAACTTTTCAACATCTTCTATC: the sensor-assay potency score (higher = more potent) is -0.48.

On to TTCTTTGTCACTAAACATCTGT, for which the sensor-assay potency score (higher = more potent) was -0.0723.

Turning to AAATCTAGGAACTTTCTGCTGA, the sensor-assay potency score (higher = more potent) worked out at 0.396.

As to TTAACAGTTGAAACTGATCTGT, the sensor-assay potency score (higher = more potent) is -0.124.

TTATCTTCTACACAGTAGTTGG came in with a sensor-assay potency score (higher = more potent) of -1.09.

Regarding TAAAATATAATAAATATCCAGG, the sensor-assay potency score (higher = more potent) is -0.303.

Source of the values: the OligoGym collection.
Also: reference of the scale not given here.
